# Target: T1, ETS1 (UniProt P14921)
# T1 sequence: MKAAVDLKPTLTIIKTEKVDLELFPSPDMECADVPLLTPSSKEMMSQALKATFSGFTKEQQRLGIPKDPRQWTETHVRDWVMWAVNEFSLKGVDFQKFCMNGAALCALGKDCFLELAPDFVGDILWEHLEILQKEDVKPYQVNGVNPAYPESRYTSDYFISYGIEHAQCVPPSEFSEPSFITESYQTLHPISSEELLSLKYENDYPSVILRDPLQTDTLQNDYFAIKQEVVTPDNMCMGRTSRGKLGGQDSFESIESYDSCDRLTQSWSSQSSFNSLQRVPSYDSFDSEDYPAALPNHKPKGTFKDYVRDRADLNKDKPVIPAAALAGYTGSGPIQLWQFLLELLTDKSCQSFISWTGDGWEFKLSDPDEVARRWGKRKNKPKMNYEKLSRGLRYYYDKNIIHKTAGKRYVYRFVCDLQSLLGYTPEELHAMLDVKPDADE
# Test: ETS1 binding intensity (PBM fluorescence), ETS1 alone (arbitrary fluorescence units); higher = stronger binding
# Details: ETS1 concentration 1 nM; RUNX1 concentration 0 nM
row,Sequence,ETS1 binding intensity
1,GGGCGGGTCAGCGGAAGTGAGGGCGGTTGAGGCTGG,4740
2,TGGAAGAGGGCAGGAAGTGTTGTGGTCACTCCCACC,4450
3,CCGCTTCCTTAGAGGTTAAGTGGTGGTGGTTCAGTT,473
4,CTGCGTTTCCTCTGAGTTTTGCATGTTGAGGTTGGA,462
5,GGCGGTGACCGGAAGAGCTGAGTCACCGCAGGCGAC,4020
6,GGCGGATGGGGAGAAGAGAGTGGCTGTGGTCTCTGG,371
7,GAGGCGTTTCCGCCTCCTTTTCGCGGTTGCCTTCTC,639
8,ATGGAAAGGAAGTCGGTGGGAAACCGCCTCAGCGGT,797
9,AGGACACAGACAGGAAACCCGCAGGCTTTGTTTTTT,2580
10,CAAGAGCCGGAAGTCCCTTGTGCCGCAGTCCTTCCC,5720
11,TCTGTGAAAAAGGATGTGCGGTTATGGAGGAGAACT,970
12,GGGGGCGGAAGTTTCGGTGCATTGTGGGTTCTCCTG,1260
13,TACAGCCAGGAAATGGGGAGGGTGCTGCGGGCGGCA,858
14,GCTTGCTCCCACAGGAAACCGCAGGCTTCGGGCACA,3190
15,CCCCGCCTCTTCCGCTTCTGTGGTCTGATCTGCCTG,704
16,TCTCTACTTCCCATTATTTCTGTGGTTAATTTCACC,369
17,AGCGGCCTGGGAGGAGGATGTGGTTACGTGGAGACC,1120
18,CTGGTTTCATTTCCGGGTGCGGCTTCTGTCATAAAG,1900
19,GCCACAGCCGGAAGCAGGCTGACCACAAGTGCTAAG,1880
20,GTTAGAGGAAGAGGAAGCGGTCAAGAGATCGTCACA,956

row,Sequence,ETS1 binding intensity
1,GACAGGAAGCCCGCGGCAGCCTCCGTGGTTGCAGAT,562
2,GCTCATTTATGCATCCTGTGGTCTGTGTGTGTTTCG,569
3,CAGCTCTCTCGCTTCCTGTGGTGTAAACATGAAGCA,1570
4,AGATGCAGAACAGGAAGTGGTTTAGAAAGCCACTCT,8980
5,TACAACTTGCAACGGAAACCACTTCAGGTTCATTAC,1320
6,GACCACTTCCTTTCTGTGTTTTGTGGTTTCACAACT,555
7,TTGAGGGGAAGGGGAGGAAGTGGTCATTGGAACTTG,2530
8,ACCCGGATGTCGTTGGGCAGGAACTGCGGTGAGGGC,2580
9,GGGGCCTCTGCTACTTCCTAGACCGCAAAATGGAGA,413
10,TGGAGTGGAGGAAGTGGTGTTACCACAGCTCAGAGG,1050
11,TTTACAGGAAATATCCAGAACAGGTAAACCCACAGA,778
12,CGACCGGAACCACTCTGAGGCGCTGCCGCAGACACC,533
13,TATCAATAAGGAAGTACAATCACCAAACCACAAGCC,619
14,ACCCACTTCCTGTTAGAGCATCTTTGCAACCACAGG,2010
15,ATGGGTACAGGATTTCCTTTTGTGGTGATGAAAATG,697
16,AGCGTTGTCTTCCGGCCTCAACCACTCAGCGACCGG,14400
17,AGCCCGGCTTCCGGCGCGTGCCGCTGCGGCTGCAGG,791
18,GCCACTTCCTGGAAAACAGTAATTACCACACGTCTC,464
19,CCGGGCTGCGGAAGGCGGGAATTCTGCGGTTCGCGG,405
20,CTTACCTACAGTTCCGCTTGCTGTGGTTTCAGTTAC,403

# — the supplement of paper PMC10681739
